Results on four compounds are retold here after PubChem BioAssay.

Assay [1] in a line: yeast TOR pathway RPL19A-GFP modulators, primary screen, cell-based, S. cerevisiae, multiplex flow cytometry (AID 1862).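 Also: lower values mimic rapamycin by blocking the RPL19A rise seen in DMSO cells.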 The conditions noted are these: S. cerevisiae RPL19A-GFP strain, flow cytometry fluorescence, 3 h; at 10 µM; stronger effect = lower value. A general note: Flow cytometry measures light scatter and fluorescence of single cells or particles in a stream.
Assay [2] can be described thus: modulators of MEP2-GFP levels in yeast, primary screen, S. cerevisiae, multiplex flow cytometry (AID 1867;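 active = GFP response, as percent of the DMSO control, above the screen-wide mean plus 3 SD, about 139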;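 also: median GFP channel fluorescence of barcode-gated MEP2-GFP cells measured by flow cytometry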). The settings on record: S. cerevisiae MEP2-GFP strain, 3 h, at 10 µM, stronger effect = higher value, 100% means same as DMSO wells.
Assay [3] is described as follows: modulators of CIT2-GFP expression in yeast, primary screen, S. cerevisiae, GFP fusion, multiplex flow cytometry (AID 1870;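 active = percent response above a set limit, the screen-wide mean plus 3 SD, cut at about 130% in these data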;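 also: barcoded CIT2-GFP strain pooled with four other GFP strains with rapamycin as positive control; median GFP fluorescence per well over plate mean of DMSO wells so 100% = DMSO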). The settings on record: 3 h, at 10 µM, stronger effect = higher value.
Assay [4] is described as follows: modulators of LAP4-GFP expression in yeast, primary screen, S. cerevisiae, multiplex flow cytometry (AID 1873;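 active = GFP signal, as percent of the solvent control, above the screen mean plus 3 SD, about 149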). The conditions noted are these: 3 h, at 10 µM, stronger effect = higher value.
A short description of assay [5]: modulators of AGP1-GFP expression in yeast TOR pathway, primary screen, cell-based, multiplex flow cytometry, S. cerevisiae (AID 1887;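 active = GFP signal above the screen-wide mean plus 3 SD, that is over about 124.5% of the solvent control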;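 also: AGP1-GFP fusion strain of S. cerevisiae within a five-strain barcoded multiplex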). The conditions noted are these: 3 h, at 10 µM, stronger effect = higher value.
Assay [6] can be described thus: inhibitors of CD8+ T cell-vesicle binding, pilot screen, LFA-1/ICAM-1 modulator project, MLPCN validation set, flow cytometry (AID 2523;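 active = response below a set limit, under 55% cells CD8-positive and vesicle-bound, and CD8 cells' 90th-percentile brightness under 279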;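 as to vesicle binding response: mean PE anti-B7-1 fluorescence of CD8+ cells relative to row control; 100% = QL9-loaded vesicles with DMSO vehicle in the same plate row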). The settings on record: 2C mouse CD8+ T cells, at 7 µM, stronger effect = lower value; double positive events: measured here: CD8+/vesicle+ event percentage.
The target in assay [7] is Integrin beta-1 (Homo sapiens) + Integrin alpha-4 (Homo sapiens) (UniProt P13612+P05556). The assay can be described thus: inhibition of HUTS-21 binding to VLA-4, pilot screen, VLA-4 allosteric modulator project, U937 cells, HUTS-21 mAb, flow cytometry, validation set (AID 2674;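 active = inhibition above 50%, about 3 SD of the validation set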;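 also: antibody binding induced by the VLA-4 ligand LDV present at three times its Kd; 0% = LDV ligand with antibody and no compound and 100% = antibody without LDV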). The conditions noted are these: HUTS-21 LIBS mAb binding, at 6.7 µM, stronger effect = higher value, binding induced by LDV ligand.
Chain of Integrin beta-1 (Homo sapiens) + Integrin alpha-4 (Homo sapiens) (P05556 whole entry, looked up): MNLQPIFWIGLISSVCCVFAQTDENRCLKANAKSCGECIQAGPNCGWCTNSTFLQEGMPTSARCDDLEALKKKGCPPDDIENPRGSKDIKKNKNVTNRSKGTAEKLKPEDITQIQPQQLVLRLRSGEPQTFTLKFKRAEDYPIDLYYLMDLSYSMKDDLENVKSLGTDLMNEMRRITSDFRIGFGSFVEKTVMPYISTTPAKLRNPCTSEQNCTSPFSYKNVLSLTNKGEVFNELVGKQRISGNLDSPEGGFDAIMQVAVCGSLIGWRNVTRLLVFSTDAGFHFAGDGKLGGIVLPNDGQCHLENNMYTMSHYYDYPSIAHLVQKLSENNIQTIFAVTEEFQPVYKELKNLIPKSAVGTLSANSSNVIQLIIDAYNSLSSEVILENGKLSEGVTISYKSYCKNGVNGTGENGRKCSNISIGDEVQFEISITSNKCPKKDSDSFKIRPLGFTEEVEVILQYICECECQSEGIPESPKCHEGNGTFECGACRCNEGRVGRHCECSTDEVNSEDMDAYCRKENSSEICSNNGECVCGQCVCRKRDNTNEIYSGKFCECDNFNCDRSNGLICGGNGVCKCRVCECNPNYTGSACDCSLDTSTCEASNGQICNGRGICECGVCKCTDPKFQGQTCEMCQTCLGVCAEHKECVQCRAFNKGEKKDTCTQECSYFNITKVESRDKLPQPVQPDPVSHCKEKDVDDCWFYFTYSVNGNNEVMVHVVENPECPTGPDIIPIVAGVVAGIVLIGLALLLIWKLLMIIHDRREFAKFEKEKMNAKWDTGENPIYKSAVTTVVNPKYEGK
Chain of Integrin beta-1 (Homo sapiens) + Integrin alpha-4 (Homo sapiens) (P13612 whole entry, looked up): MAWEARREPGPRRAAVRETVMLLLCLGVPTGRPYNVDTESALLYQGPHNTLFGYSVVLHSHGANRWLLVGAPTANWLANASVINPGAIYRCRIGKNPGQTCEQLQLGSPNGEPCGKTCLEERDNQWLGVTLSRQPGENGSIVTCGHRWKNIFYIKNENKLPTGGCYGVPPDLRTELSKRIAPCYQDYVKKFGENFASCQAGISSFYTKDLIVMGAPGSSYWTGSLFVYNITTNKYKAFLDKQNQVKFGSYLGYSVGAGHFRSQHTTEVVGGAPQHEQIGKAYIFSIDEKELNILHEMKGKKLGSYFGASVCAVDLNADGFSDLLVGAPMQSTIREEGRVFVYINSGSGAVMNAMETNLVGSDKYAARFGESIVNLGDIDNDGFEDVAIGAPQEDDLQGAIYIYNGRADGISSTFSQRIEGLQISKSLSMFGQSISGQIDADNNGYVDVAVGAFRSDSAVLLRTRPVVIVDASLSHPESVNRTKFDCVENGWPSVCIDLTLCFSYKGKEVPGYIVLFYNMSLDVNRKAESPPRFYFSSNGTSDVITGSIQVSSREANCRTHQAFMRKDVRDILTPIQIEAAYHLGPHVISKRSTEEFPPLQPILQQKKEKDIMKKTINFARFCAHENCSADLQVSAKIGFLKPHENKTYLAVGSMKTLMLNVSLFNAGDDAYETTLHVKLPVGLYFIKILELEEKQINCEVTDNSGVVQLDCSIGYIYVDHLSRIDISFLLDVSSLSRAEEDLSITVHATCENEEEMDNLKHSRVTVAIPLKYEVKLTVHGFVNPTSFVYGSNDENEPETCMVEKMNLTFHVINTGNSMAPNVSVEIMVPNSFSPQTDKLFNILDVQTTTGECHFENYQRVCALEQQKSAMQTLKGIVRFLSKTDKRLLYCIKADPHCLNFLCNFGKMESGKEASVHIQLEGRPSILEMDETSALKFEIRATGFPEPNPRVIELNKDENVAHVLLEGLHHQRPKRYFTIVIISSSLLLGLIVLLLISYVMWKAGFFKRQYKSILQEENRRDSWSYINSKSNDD

Assay [8] is described as follows: superoxide lowering in aged yeast cells, pilot screen, validation compound set (AID 2706;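 active = superoxide response below 65% of plate, a cut near 3 SD across the whole screen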;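 also: yeast exposed to compound for one week at 30 degrees C before staining; 100% = mean of all compound wells on the same plate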). The conditions noted are these: S. cerevisiae aging, superoxide DHE fluorescence; at 10 µM; stronger effect = lower value.
For assay [9], the target named is Beta-adrenergic receptor kinase 1 (Homo sapiens) (UniProt P25098). The assay can be described thus: GRK2 binders displacing RNA aptamer, biochemical, validation, human GRK2, bead flow cytometry (AID 488806;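 active = aptamer binding inhibition above 30%, about 3 SD of noise from non-fluorescent compounds; inactive = inhibition at or below 30%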). The conditions noted are these: bead-bound GRK2, FAM-aptamer displacement, at 10 µM, stronger effect = higher value.
Chain of Beta-adrenergic receptor kinase 1 (Homo sapiens) (P25098 whole entry, looked up): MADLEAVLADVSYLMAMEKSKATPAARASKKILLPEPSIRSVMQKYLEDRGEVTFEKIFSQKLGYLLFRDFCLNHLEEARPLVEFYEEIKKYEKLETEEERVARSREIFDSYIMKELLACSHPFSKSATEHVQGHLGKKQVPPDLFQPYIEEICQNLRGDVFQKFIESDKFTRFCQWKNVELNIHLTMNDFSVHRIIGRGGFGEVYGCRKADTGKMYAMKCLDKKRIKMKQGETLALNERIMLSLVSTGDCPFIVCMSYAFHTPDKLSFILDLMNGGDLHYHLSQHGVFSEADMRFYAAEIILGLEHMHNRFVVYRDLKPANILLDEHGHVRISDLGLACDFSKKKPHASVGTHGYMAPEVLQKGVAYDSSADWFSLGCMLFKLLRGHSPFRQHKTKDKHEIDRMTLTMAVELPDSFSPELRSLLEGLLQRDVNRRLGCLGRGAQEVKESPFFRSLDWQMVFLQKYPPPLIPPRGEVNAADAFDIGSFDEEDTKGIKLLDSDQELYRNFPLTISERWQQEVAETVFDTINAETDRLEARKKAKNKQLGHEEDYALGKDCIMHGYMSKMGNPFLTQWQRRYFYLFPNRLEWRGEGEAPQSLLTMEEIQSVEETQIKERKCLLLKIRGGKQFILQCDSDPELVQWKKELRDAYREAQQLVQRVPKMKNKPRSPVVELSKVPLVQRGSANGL
For assay [10], the target named is Beta-2 adrenergic receptor (Homo sapiens) (UniProt P07550). In words: beta2AR agonists driving receptor internalization, pilot screen, cell-based, FAP fluorogen, flow cytometry, validation set (AID 504459;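 active = percent response above 42, roughly 3 SD of non-fluorescent test compounds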;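 also: agonist-driven loss of surface beta2AR via internalization measured by FAP dye flow cytometry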). The conditions noted are these: Am2.2-beta2AR cells, FAP surface receptor flow cytometry; at 10 µM; stronger effect = higher value.
Chain of Beta-2 adrenergic receptor (Homo sapiens) (P07550 whole entry, looked up): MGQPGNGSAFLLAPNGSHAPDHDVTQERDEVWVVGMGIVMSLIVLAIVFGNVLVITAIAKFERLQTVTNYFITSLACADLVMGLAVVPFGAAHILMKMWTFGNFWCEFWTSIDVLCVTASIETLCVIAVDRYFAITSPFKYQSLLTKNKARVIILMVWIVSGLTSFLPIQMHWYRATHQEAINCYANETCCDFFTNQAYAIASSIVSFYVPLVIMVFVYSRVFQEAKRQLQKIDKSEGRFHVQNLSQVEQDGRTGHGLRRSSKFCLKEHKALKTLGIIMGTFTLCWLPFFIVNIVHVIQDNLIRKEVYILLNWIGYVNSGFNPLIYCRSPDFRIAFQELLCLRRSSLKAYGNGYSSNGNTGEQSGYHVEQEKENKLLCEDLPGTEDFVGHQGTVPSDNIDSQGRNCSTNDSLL
Assay [11] addresses AP-2 complex subunit beta (Homo sapiens) (UniProt P63010). In words: inhibitors of arrestin peptide binding to AP2, pilot screen, biochemical, validation set, GST-AP2 beads, flow cytometry (AID 504541;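 active = inhibition above 54%, about 3 SD of non-fluorescent compounds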;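 also: AP2 carries R879A mutation and is captured from E. coli lysate; bead-bound FITC arrestin peptide fluorescence measuring arrestin peptide binding to AP2; 0% = DMSO wells and 100% = excess unlabeled arrestin peptide control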). The conditions noted are these: FITC arrestin peptide, at 10 µM, stronger effect = higher value, AP2 beta2 appendage fragment, R879A mutant.
The nature of assay [12]: yeast V-ATPase proton transport modulators, S. cerevisiae, pHLuorin, HTS validation (AID 504600; in the data active = response above about 15%;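 also: plate controls were DMSO for no effect and reference compound for full effect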). The settings on record: S. cerevisiae pHLuorin cytosolic pH, at 10 µM, stronger effect = higher value.
Assay [13] deals with anti-desmoglein-3 scFv antibody binding to human DSG3. In words: inhibitors of anti-DSG3 scFv binding to DSG3, pilot screen, biochemical, validation compound set, bead-based, flow cytometry (AID 588368;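 active = binding below the plate cutoff, the plate median minus 3 SD, with a reading above zero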;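 also: signal is the median channel fluorescence of bead-bound GFP antibody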). The conditions noted are these: Protein G beads, DSG3-Fc, scFv-GFP binding, at 10 µM, stronger effect = lower value.
A short description of assay [14]: inhibitors of fungal efflux pumps CDR1, CDR2, MDR1, pilot screen, validation compound set, multiplex, phenotypic (AID 588506;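 active = efflux inhibition above 0.42, the validation set average plus 4 SD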;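 also: Nile Red retained in cells so higher fluorescence means more efflux inhibition; 0 = negative control wells and 1 = enniatin B 25 µM full block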). The conditions noted are these: S. cerevisiae pump-expressing triplex, Nile Red efflux flow cytometry; at 10 µM; stronger effect = higher value; the pumps come from Candida albicans.
Assay [15] concerns the target ATP-binding cassette sub-family B member 6 (Homo sapiens) (UniProt Q9NP58). The assay can be described thus: ABCB6 transporter inhibitors, pilot screen, K562-ABCB6 cells, flow cytometry, validation set (AID 588550;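 active = inhibition above the screen-wide mean plus 3 SD, about 51%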;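 also: 0% = DMSO wells and 100% = benzethonium chloride 70 µM positive control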). The settings on record: K562-ABCB6 porphyrin accumulation, 1 h, at 10 µM, stronger effect = higher value.
A short description of assay [16]: promoters of myeloid differentiation in arrested cells, primary screen, cell-based, GFP/MAC1 double positive, flow cytometry, validation set (AID 588685;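 active = differentiation response of at least 50%, scaled between solvent and reference control, from cells with both markers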;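 also: compound exposure lasts four days before antibody staining and flow analysis; 0% = DMSO wells and 100% = 5 µM fulvestrant positive control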). The settings on record: ER-HoxA9 marrow cells, stronger effect = higher value, normalized: vehicle 0, fulvestrant 100.

Results filed as inconclusive are left out. Calls of active or inactive are those of the source. Rule as the data show it, unless noted: active = percent of DMSO control GFP below about 86%; inactive = the rest, inconclusive results apart.

By inhibition is commonly meant the relative decrease from the control value, in per cent.

Chain of AP-2 complex subunit beta (Homo sapiens) (P63010 whole entry, looked up, the tested form may be a part, one chain of several): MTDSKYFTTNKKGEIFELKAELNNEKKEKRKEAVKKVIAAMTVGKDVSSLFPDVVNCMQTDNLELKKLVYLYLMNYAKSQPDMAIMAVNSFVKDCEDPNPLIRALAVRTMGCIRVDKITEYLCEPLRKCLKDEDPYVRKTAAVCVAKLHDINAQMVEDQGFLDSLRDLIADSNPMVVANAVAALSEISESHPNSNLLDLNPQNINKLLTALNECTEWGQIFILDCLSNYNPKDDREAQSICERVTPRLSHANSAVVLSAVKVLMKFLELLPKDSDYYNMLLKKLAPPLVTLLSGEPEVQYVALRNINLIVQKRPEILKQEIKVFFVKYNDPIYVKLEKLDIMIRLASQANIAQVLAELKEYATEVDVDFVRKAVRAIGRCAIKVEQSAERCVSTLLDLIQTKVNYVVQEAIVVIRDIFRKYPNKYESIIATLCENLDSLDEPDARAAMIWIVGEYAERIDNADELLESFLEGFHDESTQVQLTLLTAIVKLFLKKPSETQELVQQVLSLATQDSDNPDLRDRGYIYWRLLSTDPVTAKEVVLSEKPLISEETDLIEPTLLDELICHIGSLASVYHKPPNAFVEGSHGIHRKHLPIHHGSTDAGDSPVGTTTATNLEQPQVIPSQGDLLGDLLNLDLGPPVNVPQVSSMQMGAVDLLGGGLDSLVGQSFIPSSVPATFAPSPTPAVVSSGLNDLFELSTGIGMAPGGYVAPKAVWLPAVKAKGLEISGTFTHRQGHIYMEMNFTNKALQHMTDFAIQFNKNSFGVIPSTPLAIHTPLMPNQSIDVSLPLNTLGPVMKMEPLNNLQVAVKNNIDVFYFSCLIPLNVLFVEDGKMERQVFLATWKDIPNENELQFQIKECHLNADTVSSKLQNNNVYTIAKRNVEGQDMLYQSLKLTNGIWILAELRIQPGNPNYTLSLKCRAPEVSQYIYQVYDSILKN
Chain of ATP-binding cassette sub-family B member 6 (Homo sapiens) (Q9NP58 whole entry, looked up): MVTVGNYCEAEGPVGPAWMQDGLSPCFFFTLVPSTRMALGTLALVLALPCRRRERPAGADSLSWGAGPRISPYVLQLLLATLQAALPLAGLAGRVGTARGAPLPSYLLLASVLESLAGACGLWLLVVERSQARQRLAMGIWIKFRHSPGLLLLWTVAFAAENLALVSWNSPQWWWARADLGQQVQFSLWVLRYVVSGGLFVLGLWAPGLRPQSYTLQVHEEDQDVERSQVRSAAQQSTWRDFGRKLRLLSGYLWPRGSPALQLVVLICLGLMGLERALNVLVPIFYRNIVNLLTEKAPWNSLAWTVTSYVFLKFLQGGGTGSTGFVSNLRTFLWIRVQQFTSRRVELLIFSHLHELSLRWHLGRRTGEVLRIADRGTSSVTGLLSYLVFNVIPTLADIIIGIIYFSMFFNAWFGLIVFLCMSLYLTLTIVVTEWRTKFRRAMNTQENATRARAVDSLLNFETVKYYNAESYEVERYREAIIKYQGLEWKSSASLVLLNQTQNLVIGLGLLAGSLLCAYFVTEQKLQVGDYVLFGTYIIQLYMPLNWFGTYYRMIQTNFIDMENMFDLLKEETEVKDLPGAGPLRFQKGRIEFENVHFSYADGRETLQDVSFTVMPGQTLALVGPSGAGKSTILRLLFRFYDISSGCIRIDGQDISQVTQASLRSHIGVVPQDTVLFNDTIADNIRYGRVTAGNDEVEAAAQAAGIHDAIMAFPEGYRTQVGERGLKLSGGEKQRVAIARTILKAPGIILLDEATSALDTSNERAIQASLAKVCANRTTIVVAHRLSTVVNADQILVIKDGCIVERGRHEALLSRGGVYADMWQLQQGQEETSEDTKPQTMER

As for `Cn1c(SCC(=O)c2ccccc2)nnc1-c1ccncc1`, in assay [1], the percent of DMSO control GFP is 99% (inactive). Besides, the GFP response vs DMSO was 103% (inactive) in [2] and 112% (inactive) in assay [4]. For the same compound, the percent response of DMSO control in assay [3] is 99.6% (inactive). In addition, the GFP response, % of DMSO in [5] was 107% (inactive). Besides, the double positive events in assay [6] worked out at 61.9%. In [6], the vesicle binding response is 157% (inactive). For the same compound, the inhibition in [7] was 0.59% (inactive); in assay [11] it was 4.51% (inactive); in [15], 2% (inactive). The superoxide response (% of plate) in [8] is 105% (inactive). Further, the aptamer binding inhibition in assay [9] was 6% (inactive). For the same compound, the response is -27.9% (inactive) in assay [10] and -4.48% (inactive) in [12]. For the same compound, in assay [13], the binding (% of control) is 99.2% (inactive). Besides, the efflux inhibition (fraction of control) in assay [14] is -0.04 (inactive). Moreover, the differentiation response in assay [16] is 0.92% (inactive).
As to `CSCCC(NC(=O)OC(C)(C)C)C(=O)Oc1ccc2c(=O)c(-c3ccc4c(c3)OCCO4)coc2c1` (stereo not drawn), the percent of DMSO control GFP in assay [1] was 95.9% (inactive). Moreover, the results for the GFP response vs DMSO in [2] and in assay [4] were 107% (inactive) and 132% (inactive), respectively. In assay [3], the percent response of DMSO control is 94.8% (inactive). For the same compound, the GFP response, % of DMSO in assay [5] was 102% (inactive). In assay [6], this compound showed a double positive events of 59.4%. The vesicle binding response in assay [6] was 190% (inactive). For the same compound, the inhibition is -1.79% (inactive) in assay [7], 3.81% (inactive) in assay [11] and 1% (inactive) in [15]. Moreover, the superoxide response (% of plate) in assay [8] is 99.7% (inactive). The aptamer binding inhibition in assay [9] was 2% (inactive). The results for the response in assay [10] and in [12] were 0.95% (inactive) and -3.69% (inactive), respectively. Besides, in [13], the binding (% of control) was 100% (inactive). For the same compound, the efflux inhibition (fraction of control) in assay [14] is -0.1 (inactive). Moreover, the differentiation response in assay [16] was 5.6% (inactive).
As for `COc1cccc2cc(-c3ccccc3)c(=O)oc12`, the percent of DMSO control GFP in [1] was 105% (inactive). Further, the GFP response vs DMSO in assay [2] is 106% (inactive); in [4] it was 140% (inactive). In addition, the percent response of DMSO control in [3] is 101% (inactive). Moreover, the GFP response, % of DMSO in assay [5] is 106% (inactive). This compound also returned a double positive events in [6] of 61.4%. For the same compound, the vesicle binding response in [6] was 134% (inactive). The results for the inhibition in assay [7], in assay [11] and in assay [15] were -1.97% (inactive), 10.1% (inactive) and 2% (inactive), respectively. Moreover, in assay [8], the superoxide response (% of plate) is 88.6% (inactive). In addition, the aptamer binding inhibition in [9] is 3% (inactive). The response was -27.6% (inactive) in assay [10] and 34.3% (active) in [12]. In addition, the binding (% of control) in [13] is 102% (inactive). Also, in assay [14], the efflux inhibition (fraction of control) is 0.29 (inactive). In addition, the differentiation response in assay [16] is -1.05% (inactive).
On to `CC(=O)Nc1ccccc1C(=O)C(=O)Nc1ccccc1`, for which, in assay [1], the percent of DMSO control GFP is 99.1% (inactive). Besides, the results for the GFP response vs DMSO in [2] and in [4] were 99.6% (inactive) and 114% (inactive), respectively. Besides, in assay [3], the percent response of DMSO control was 99.6% (inactive). For the same compound, the GFP response, % of DMSO in [5] was 97.5% (inactive). Besides, the double positive events in [6] stood at 60.9%. In addition, the vesicle binding response in assay [6] is 83.6% (inactive). The inhibition in assay [7] is 6.4% (inactive); in assay [11], 35.2% (inactive); in [15], 2% (inactive). Besides, in [8], the superoxide response (% of plate) was 102% (inactive). The aptamer binding inhibition in assay [9] is 1% (inactive). The response was -12.9% (inactive) in assay [10] and -3.86% (inactive) in assay [12]. Further, the binding (% of control) in assay [13] is 95.3% (inactive). Also, the efflux inhibition (fraction of control) in assay [14] was -0.35 (inactive). Also, in assay [16], the differentiation response was 29.6% (inactive).
